{"source": "paper PMC5540273", "about": "(PLoS ONE, 2017);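 also: KINOMEscan kinase panel screen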", "conditions_in_all_cases": "concentration: 1 μM, replicates: in singlicate; n = 1", "key": {"MYO3B": {"tested_on": "MYO3B"}, "NDR1": {"tested_on": "T1, NDR1", "T1 construct": "gene STK38"}, "NDR2": {"tested_on": "NDR2"}, "NEK10": {"tested_on": "NEK10"}, "NEK11": {"tested_on": "NEK11"}, "NEK1": {"tested_on": "NEK1"}, "NEK2": {"tested_on": "NEK2"}, "NEK3": {"tested_on": "NEK3"}, "NEK4": {"tested_on": "NEK4"}, "NEK5": {"tested_on": "NEK5"}}, "data": [{"smiles": "C[C@@H](Oc1cc(-n2cnc3ccc(NC(=O)NC(C)(C)C)cc32)sc1C(N)=O)c1ccccc1Cl", "note": "[GSK346294]", "values": [{"measurement": "%Inh", "setting": "MYO3B", "value": 0, "unit": "%"}, {"measurement": "%Inh", "setting": "NDR1", "value": 17, "unit": "%"}, {"measurement": "%Inh", "setting": "NDR2", "value": 17, "unit": "%"}, {"measurement": "%Inh", "setting": "NEK10", "value": 0, "unit": "%"}, {"measurement": "%Inh", "setting": "NEK11", "value": 0, "unit": "%"}, {"measurement": "%Inh", "setting": "NEK1", "value": 0, "unit": "%"}, {"measurement": "%Inh", "setting": "NEK2", "value": 5, "unit": "%"}, {"measurement": "%Inh", "setting": "NEK3", "value": 5, "unit": "%"}, {"measurement": "%Inh", "setting": "NEK4", "value": 0, "unit": "%"}, {"measurement": "%Inh", "setting": "NEK5", "value": 26, "unit": "%"}]}, {"smiles": "Cc1nnc(-c2ccc3occ(-c4ccc(C(C)O)cc4)c3c2)o1", "note": "(stereo not shown)", "values": [{"measurement": "%Inh", "setting": "MYO3B", "value": 0, "unit": "%"}, {"measurement": "%Inh", "setting": "NDR1", "value": 18, "unit": "%"}, {"measurement": "%Inh", "setting": "NDR2", "value": 55, "unit": "%"}, {"measurement": "%Inh", "setting": "NEK10", "value": 30, "unit": "%"}, {"measurement": "%Inh", "setting": "NEK11", "value": 0, "unit": "%"}, {"measurement": "%Inh", "setting": "NEK1", "value": 0, "unit": "%"}, {"measurement": "%Inh", "setting": "NEK2", "value": 0, "unit": "%"}, {"measurement": "%Inh", "setting": "NEK3", "value": 3, "unit": "%"}, {"measurement": "%Inh", "setting": "NEK4", "value": 0, "unit": "%"}, {"measurement": "%Inh", "setting": "NEK5", "value": 0, "unit": "%"}]}, {"smiles": "c1ccc(-c2n[nH]cc2-c2ccnc3ccccc23)nc1", "note": "[GW271431]", "values": [{"measurement": "%Inh", "setting": "MYO3B", "value": 0, "unit": "%"}, {"measurement": "%Inh", "setting": "NDR1", "value": 17, "unit": "%"}, {"measurement": "%Inh", "setting": "NDR2", "value": 0, "unit": "%"}, {"measurement": "%Inh", "setting": "NEK10", "value": 8, "unit": "%"}, {"measurement": "%Inh", "setting": "NEK11", "value": 0, "unit": "%"}, {"measurement": "%Inh", "setting": "NEK1", "value": 0, "unit": "%"}, {"measurement": "%Inh", "setting": "NEK2", "value": 2, "unit": "%"}, {"measurement": "%Inh", "setting": "NEK3", "value": 14, "unit": "%"}, {"measurement": "%Inh", "setting": "NEK4", "value": 3, "unit": "%"}, {"measurement": "%Inh", "setting": "NEK5", "value": 22, "unit": "%"}]}, {"smiles": "COc1ccc(Nc2ncc(C#N)c(Nc3ccccc3C(N)=O)n2)cc1N1CCN(C)CC1.Cl", "note": "[GSK1558669]", "values": [{"measurement": "%Inh", "setting": "MYO3B", "value": 0, "unit": "%"}, {"measurement": "%Inh", "setting": "NDR1", "value": 98.8, "unit": "%"}, {"measurement": "%Inh", "setting": "NDR2", "value": 75, "unit": "%"}, {"measurement": "%Inh", "setting": "NEK10", "value": 94.1, "unit": "%"}, {"measurement": "%Inh", "setting": "NEK11", "value": 97.5, "unit": "%"}, {"measurement": "%Inh", "setting": "NEK1", "value": 91.6, "unit": "%"}, {"measurement": "%Inh", "setting": "NEK2", "value": 99.6, "unit": "%"}, {"measurement": "%Inh", "setting": "NEK3", "value": 93.5, "unit": "%"}, {"measurement": "%Inh", "setting": "NEK4", "value": 94.7, "unit": "%"}, {"measurement": "%Inh", "setting": "NEK5", "value": 100, "unit": "%"}]}]}
